Only a sample is shown.
aSyn UTR act: Activators via SNCA 5'UTR binding, MLPCN | alpha-synuclein 5'UTR reporter, activators screen | activity score, % (tested at 7.5 µM), hits read low | hit rate 7.1% among 300,000; in the data active = activity score below about -60%
Numbers without * were called inactive.

How did COC(=O)c1cccc(NC(=S)Nc2cccc(Cl)c2Cl)c1 do in these assays?
aSyn UTR act: -69.3*

Results for C/C(=N\Nc1nc2ccccc2[nH]1)c1cc2ccccc2o1 ?
aSyn UTR act: -137.8*

How did c1ccc(N2CCN(c3ncccn3)CC2)cc1 do in these assays?
aSyn UTR act: -67.7*

Results for CCc1cccc2c1NC(=O)C21N2CCCC2C(C(=O)c2ccc3ccccc3c2)C12C(=O)Nc1ccccc12 (centres undefined) ?
aSyn UTR act: -96.6*

How did CC(NS(=O)(=O)c1cccc(Cl)c1)C(=O)Nc1ccc(-c2nc3ccccc3s2)cc1 (centres undefined) do in these assays?
aSyn UTR act: -138.5*

Results for O=[N+]([O-])c1cc(S(=O)(=O)/N=C(/c2ccccc2)N2CCOCC2)ccc1Cl ?
aSyn UTR act: -82.9*

Results for Fc1ccc(/C=N/Nc2ncnc3nc[nH]c23)cc1F ?
aSyn UTR act: -74.4*

Results for c1ccc2nc(-c3nccs3)ccc2c1 ?
aSyn UTR act: -126.1*

How did Cc1ccccc1NC(=O)c1nnn(-c2ccc3c(c2)OCCO3)c1N do in these assays?
aSyn UTR act: -135.4*

Results for COc1ccccc1CN=c1c([N+](=O)[O-])nn(-c2ccc3c(c2)OCCO3)n1O ?
aSyn UTR act: -131.9*

Results for COc1cc(Cl)c(C)cc1NC(=O)c1cccc(OC)c1OC ?
aSyn UTR act: -137.3*

What do the screens show for `Cc1ccccc1-c1nnn(Cc2ccc(F)cc2Cl)n1`?
aSyn UTR act: -86.3*

What do the screens show for `COC(=O)c1cnc(Oc2ccc(NC(=O)NC(=O)c3c(OC)cccc3OC)cc2)cc1C(F)(F)F`?
aSyn UTR act: 74.5

Results for Cc1ccc(/C=N/c2sc3c(c2C(N)=O)CCCC3)o1 ?
aSyn UTR act: -114.2*

Results for CC(Cc1cccs1)NC(=O)Nc1cccc(Cl)c1 (centres undefined) ?
aSyn UTR act: -62.5*

What do the screens show for `COC(=O)CN1C(=O)S/C(=C/c2ccc(N3CCCCC3)o2)C1=O`?
aSyn UTR act: -88.6*

How did COc1ccc2nc(C)cc(N/N=C/c3cccc(OC)c3O)c2c1 do in these assays?
aSyn UTR act: 99.8

How did Cc1ccccc1C(=O)NC(=S)NCCc1ccccc1 do in these assays?
aSyn UTR act: -65.8*

What do the screens show for `C=CCSc1nn2c(=O)c3ccccc3nc2s1`?
aSyn UTR act: -119.5*

What do the screens show for `CC(C)(C)N=C1NN=C(c2ccc(Cl)cc2)CS1`?
aSyn UTR act: -108.5*

Results for Cc1ccc(-c2csc(NC(=O)c3ccccc3F)c2C(=O)O)cc1 ?
aSyn UTR act: -102.2*

What do the screens show for `CCc1cccc2c(C(=O)COC(=O)c3ccc(O)cc3)c[nH]c12`?
aSyn UTR act: -108.9*

What do the screens show for `CC(=O)c1cccc(NC(=O)c2noc3c2CCc2ccccc2-3)c1`?
aSyn UTR act: -167.9*

What do the screens show for `Clc1ccccc1-c1ncc(-c2ccccc2)o1`?
aSyn UTR act: -143.0*

Results for N#CC1=C(N)Oc2cc(N)ccc2C1C1CCCCC1 (centres undefined) ?
aSyn UTR act: -89.3*

Results for O=C(Nc1ccc(-c2noc(CCc3ccccc3)n2)cc1)c1cccnc1 ?
aSyn UTR act: -67.3*

Results for O=C(N/N=C\c1ccc2c(c1)OCO2)c1ccco1 ?
aSyn UTR act: -102.5*

What do the screens show for `Cc1ccc(C(=O)Nc2ccc(Nc3ccccc3)cc2)cc1C`?
aSyn UTR act: -62.2*

Results for COc1ccc(-c2noc(Cc3cccs3)n2)cc1 ?
aSyn UTR act: -188.5*

What do the screens show for `COc1ccc(N/C(C)=C/C(=S)Nc2ccccc2)cc1`?
aSyn UTR act: -74.6*

What do the screens show for `O=C(c1cnn(-c2ccccc2)c1)c1ccccc1O`?
aSyn UTR act: -106.5*

Results for ON=C1c2cc(OCCN3CCCCC3)ccc2-c2ccc(OCCN3CCCCC3)cc21 ?
aSyn UTR act: -188.8*

What do the screens show for `C/C(=N\NC(=O)CSCc1ccc(Cl)cc1)c1ccc(NC(=O)c2ccccc2)cc1`?
aSyn UTR act: -137.0*

How did COc1ccc(CCC(=O)Nc2ccc(-c3noc(-c4ccc(OC)c(OC)c4)n3)cc2)cc1 do in these assays?
aSyn UTR act: -158.4*

How did CCn1cc(C(=O)NCc2ccco2)c(=O)c2cc(S(=O)(=O)N3CC(C)CC(C)C3)ccc21 (centres undefined) do in these assays?
aSyn UTR act: 81.9

What do the screens show for `O=C(Nc1nccs1)c1ccc2c(c1)OCO2`?
aSyn UTR act: -145.8*

How did CCOC(=O)c1ccc(NS(=O)C23CC4CC(CC(C4)C2)C3)cc1 (centres undefined) do in these assays?
aSyn UTR act: -109.9*

Results for O=C(NCC1CCCO1)Nc1ccc(Cl)cc1 (centres undefined) ?
aSyn UTR act: -73.0*

How did Cc1ccc(NP(=O)(c2ccc(N(C)C)cc2NC(=O)c2cccs2)N2CCOCC2)cc1 (centres undefined) do in these assays?
aSyn UTR act: -91.3*

How did CN(C)c1ccc(N=C/C=C2/N(C)c3ccccc3C2(C)C)cc1 do in these assays?
aSyn UTR act: -83.6*

Source: PubChem BioAssay
